Source: PubChem BioAssay (Tox21)
Records with an inconclusive call do not appear. Active and inactive are the calls of the source. Unless noted, calls follow the shape of the full dose curve.

Key:
[1] = qHTS assay to identify small molecule agonists of the sonic hedgehog signaling (Shh) pathway (AID 1259368);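 also: NIH/3T3-derived 3T3Gli1-Luc cells carrying a stable Gli1-driven firefly luciferase reporter; series mostly up to about 92 µM; nearly all actives have a fitted effect of over 15% in size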
Outline: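 Luminescent signal was taken as a measure of Gli1-controlled luciferase expression in stably transfected NIH/3T3-derived cells that had been treated for 24 hr with compounds delivered in DMSO.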

[2] = qHTS assay to identify small molecule antagonists of the sonic hedgehog signaling (Shh) pathway (AID 1259369); also: nearly all actives have a fitted effect of over 45% in size
Outline: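 Screening used 3T3Gli1-Luc cells at 2,000 per well, compounds delivered in DMSO, and conditioned medium as agonist stimulus; plates incubated 24hr at 37 C and 5% CO2 before a 30min luciferase step.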

[3] = biological target: Estrogen receptor beta (Homo sapiens) (UniProt Q92731); assay: qHTS assay to identify small molecule agonists of the estrogen receptor beta (ER-beta) signaling pathway (AID 1259377; active = well fitted activation curve with a large enough effect in the signal ratio in the repeat runs, not every such curve was filed as active; the % refers to the signal ratio)
Chain of Estrogen receptor beta (Homo sapiens) (Q92731 whole entry, looked up): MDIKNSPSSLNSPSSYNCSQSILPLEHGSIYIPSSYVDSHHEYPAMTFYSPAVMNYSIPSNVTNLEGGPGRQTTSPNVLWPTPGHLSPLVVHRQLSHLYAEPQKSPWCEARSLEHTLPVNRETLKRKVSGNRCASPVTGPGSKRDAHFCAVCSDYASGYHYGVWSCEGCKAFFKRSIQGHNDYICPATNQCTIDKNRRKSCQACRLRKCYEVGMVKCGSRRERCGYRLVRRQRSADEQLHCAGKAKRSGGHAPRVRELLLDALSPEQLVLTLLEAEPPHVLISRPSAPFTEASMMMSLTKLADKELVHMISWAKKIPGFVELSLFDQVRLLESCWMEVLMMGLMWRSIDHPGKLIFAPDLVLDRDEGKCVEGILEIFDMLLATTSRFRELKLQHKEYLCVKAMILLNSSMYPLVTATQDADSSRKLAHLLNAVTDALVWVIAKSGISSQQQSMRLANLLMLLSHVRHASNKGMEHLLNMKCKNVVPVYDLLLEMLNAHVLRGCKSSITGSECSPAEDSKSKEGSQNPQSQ
Outline: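 In HEK293T cells bearing a UAS-beta-lactamase reporter under ER-beta control, DMSO-delivered compounds were incubated for 16 hr at 37C. Activity was detected as fluorescence 2 hours after LiveBLAzer B/G FRET substrate addition.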

[4] = qHTS assay to identify small molecule agonists of the estrogen receptor beta (ER-beta) signaling pathway - cell viability counter screen (AID 1259380; active = well fitted curve in the direction sought with a large enough effect in the repeat runs; an effect the other way counts as inactive or inconclusive; also: nearly all actives have a fitted effect of over 30% in size; also: potency is read from the fitted curve at half-maximal effect)
Outline: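 Viability of ER-beta-UAS-bla HEK293T cells was determined by CellTiter-Glo luminescence following 16 hr treatment with test compounds at 37C.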

[5] = biological target: Androgen receptor (Homo sapiens) (UniProt P10275); assay: qHTS assay to identify small molecule agonists of the androgen receptor (AR) signaling pathway in the presence of an antagonist (AID 1259381); also: nearly all actives have a fitted effect of over 15% in size; also: potency is read from the fitted curve at half-maximal effect
Chain of Androgen receptor (Homo sapiens) (P10275 whole entry, looked up): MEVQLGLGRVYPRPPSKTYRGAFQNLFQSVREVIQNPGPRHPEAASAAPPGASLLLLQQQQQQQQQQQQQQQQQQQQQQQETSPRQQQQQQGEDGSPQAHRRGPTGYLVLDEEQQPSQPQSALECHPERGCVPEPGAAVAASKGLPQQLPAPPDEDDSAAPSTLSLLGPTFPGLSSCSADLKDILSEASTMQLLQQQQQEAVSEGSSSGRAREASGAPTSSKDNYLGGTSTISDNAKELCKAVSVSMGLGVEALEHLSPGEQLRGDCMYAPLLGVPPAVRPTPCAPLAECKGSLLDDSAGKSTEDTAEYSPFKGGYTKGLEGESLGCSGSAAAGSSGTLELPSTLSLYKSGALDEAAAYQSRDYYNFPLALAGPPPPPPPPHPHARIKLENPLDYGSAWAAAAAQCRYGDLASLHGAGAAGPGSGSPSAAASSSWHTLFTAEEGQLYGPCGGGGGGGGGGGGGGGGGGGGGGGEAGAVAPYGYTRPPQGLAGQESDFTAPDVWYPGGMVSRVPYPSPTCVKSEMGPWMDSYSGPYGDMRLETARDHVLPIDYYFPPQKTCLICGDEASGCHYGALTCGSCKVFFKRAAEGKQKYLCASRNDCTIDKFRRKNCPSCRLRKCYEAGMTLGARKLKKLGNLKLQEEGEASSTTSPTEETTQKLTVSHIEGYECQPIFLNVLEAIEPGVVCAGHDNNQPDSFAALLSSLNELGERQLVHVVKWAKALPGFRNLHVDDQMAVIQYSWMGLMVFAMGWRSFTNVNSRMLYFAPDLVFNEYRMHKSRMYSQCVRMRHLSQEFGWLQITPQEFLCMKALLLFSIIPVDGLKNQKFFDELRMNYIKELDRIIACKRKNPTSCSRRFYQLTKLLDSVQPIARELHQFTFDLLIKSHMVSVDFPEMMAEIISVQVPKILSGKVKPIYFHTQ
Outline: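 Here, 15-concentration compound series were pin-transferred onto MDA-kb2 MMTV-luciferase cells already dosed with nilutamide (3.0uM final). After 16hr at 37C, ONE-Glo was added and luminescence read 30min later at room temperature.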

[6] = biological target: Estrogen receptor (Homo sapiens) (UniProt P03372); assay: qHTS assay to identify small molecule agonists of the estrogen receptor alpha (ER-alpha) signaling pathway in the presence of an antagonist (AID 1259383); also: nearly all actives have a fitted effect of over 15% in size; also: potency is read from the fitted curve at half-maximal effect; as to activation: top concentration of the series differs between compounds
Chain of Estrogen receptor (Homo sapiens) (P03372 whole entry, looked up): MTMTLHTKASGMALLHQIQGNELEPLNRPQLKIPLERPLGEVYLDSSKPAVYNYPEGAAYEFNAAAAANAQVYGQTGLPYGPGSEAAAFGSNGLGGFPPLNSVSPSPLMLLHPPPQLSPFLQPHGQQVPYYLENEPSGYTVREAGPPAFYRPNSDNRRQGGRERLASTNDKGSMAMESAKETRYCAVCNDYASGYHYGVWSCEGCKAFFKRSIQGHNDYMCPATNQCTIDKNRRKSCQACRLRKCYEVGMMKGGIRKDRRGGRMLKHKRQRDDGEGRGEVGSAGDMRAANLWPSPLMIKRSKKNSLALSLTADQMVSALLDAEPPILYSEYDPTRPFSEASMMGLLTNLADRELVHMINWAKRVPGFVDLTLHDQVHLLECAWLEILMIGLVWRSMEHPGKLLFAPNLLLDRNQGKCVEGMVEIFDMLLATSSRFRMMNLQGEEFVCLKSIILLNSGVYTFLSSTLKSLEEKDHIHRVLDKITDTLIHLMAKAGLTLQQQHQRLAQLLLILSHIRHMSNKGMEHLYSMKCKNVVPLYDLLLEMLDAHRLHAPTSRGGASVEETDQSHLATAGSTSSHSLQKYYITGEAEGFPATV
Outline: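 In VM7Luc4E2 cells, 4,000 per well, compounds at 15 concentrations were co-incubated 22hr at 37C with 10.0nM final ICI-182,780. Luminescence from the stably transfected 4×ERE-luciferase reporter was recorded 30min after ONE-Glo addition.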

[7] = qHTS assay to identify small molecule agonists or antagonists of the thyroid stimulating hormone receptor (TSHR) signaling pathway - wild type cell line counter screen (AID 1259384)
Outline: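 Wild-type Hek293 cells, 800/well, 18 h at 37C, then compound with Ro20-1724 for 30 min RT. cAMP by HTRF (cAMP-d2/anti-cAMP cryptate), 1 h RT, fluorescence read. 15 concentrations, triplicates.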

[8] = qHTS assay to identify small molecule agonists of the estrogen receptor alpha (ER-alpha) signaling pathway in the presence of an antagonist - cell viability counter screen (AID 1259386; active = well fitted curve in the direction sought with a large enough effect in the repeat runs; an effect the other way counts as inactive or inconclusive;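 also: series mostly up to about 92 µM; cells exposed to compounds for 22 h at 37 °C before the viability read; nearly all actives have a fitted effect of over 30% in size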)
Outline: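 Fluorescent CellTiter-Fluor viability signal from VM7Luc4E2 cells, with the reagent added during the final hour of a 22hr compound exposure at 37C in the presence of 10.0nM ICI-182,780.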

[9] = biological target: Progesterone receptor (Homo sapiens) (UniProt P06401); assay: qHTS assay to identify small molecule agonists of the progesterone receptor (PR) signaling pathway (AID 1346784); also: nearly all actives have a fitted effect of over 30% in size; also: potency is read from the fitted curve at half-maximal effect
Chain of Progesterone receptor (Homo sapiens) (P06401 whole entry, looked up): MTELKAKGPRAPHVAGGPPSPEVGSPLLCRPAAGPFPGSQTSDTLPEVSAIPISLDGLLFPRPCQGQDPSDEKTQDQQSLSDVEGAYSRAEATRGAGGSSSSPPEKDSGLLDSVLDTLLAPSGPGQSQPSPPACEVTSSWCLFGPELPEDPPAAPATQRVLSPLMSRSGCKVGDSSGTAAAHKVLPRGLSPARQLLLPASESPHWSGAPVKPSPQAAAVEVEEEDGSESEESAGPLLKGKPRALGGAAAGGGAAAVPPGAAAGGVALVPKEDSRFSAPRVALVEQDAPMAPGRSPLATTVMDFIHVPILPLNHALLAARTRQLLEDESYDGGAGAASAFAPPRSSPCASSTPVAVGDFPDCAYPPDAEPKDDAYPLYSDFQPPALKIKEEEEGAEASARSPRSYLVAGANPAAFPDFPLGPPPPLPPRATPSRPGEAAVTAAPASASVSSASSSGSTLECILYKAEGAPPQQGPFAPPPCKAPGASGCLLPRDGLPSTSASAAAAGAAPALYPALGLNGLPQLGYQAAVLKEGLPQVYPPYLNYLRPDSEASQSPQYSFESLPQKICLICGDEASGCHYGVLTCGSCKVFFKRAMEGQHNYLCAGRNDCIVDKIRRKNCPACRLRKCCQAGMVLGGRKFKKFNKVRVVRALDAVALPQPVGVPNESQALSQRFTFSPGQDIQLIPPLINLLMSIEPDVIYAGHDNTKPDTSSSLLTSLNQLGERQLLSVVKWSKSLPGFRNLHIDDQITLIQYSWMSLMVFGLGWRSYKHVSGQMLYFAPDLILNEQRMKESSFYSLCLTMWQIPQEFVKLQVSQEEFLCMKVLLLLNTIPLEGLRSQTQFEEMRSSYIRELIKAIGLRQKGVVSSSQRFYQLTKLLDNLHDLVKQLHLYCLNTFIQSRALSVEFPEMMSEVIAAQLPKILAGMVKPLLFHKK
Outline: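 Using charcoal-stripped serum (2%) to limit endogenous steroids, PR-UAS-bla HEK 293T cells received compounds for 16 hr at 37C after 6 hr plating; beta-lactamase FRET fluorescence was recorded following 2 hr substrate loading at room temperature.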

[10] = biological target: Progesterone receptor (Homo sapiens) (UniProt P06401); assay: qHTS assay to identify small molecule antagonists of the progesterone receptor (PR) signaling pathway (AID 1346795; active = well fitted inhibition curve with a large enough effect in the signal ratio in the repeat runs, not every such curve was filed as active; the % refers to the signal ratio)
Outline: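 Inhibition of R5020-induced (1 nM final) beta-lactamase reporter signal in PR-UAS-bla HEK293T cells was scored by FRET fluorescence after overnight (16 hr) compound treatment.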

[11] = qHTS assay to identify small molecule antagonists of the progesterone receptor (PR) signaling pathway - cell viability counter screen (AID 1346798; active = well fitted curve in the direction sought with a large enough effect in the repeat runs; an effect the other way counts as inactive or inconclusive; also: series mostly up to about 92 µM; nearly all actives have a fitted effect of over 50% in size)
Outline: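 ATP content as viability readout: CellTiter-Glo luminescence, 30 min room temperature, in PR-UAS-bla HEK293T cells after 16 hr compound/R5020 treatment at 37C and 5% CO2.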

[12] = qHTS assay to identify small molecule agonists of the progesterone receptor (PR) signaling pathway - cell viability counter screen (AID 1346799); also: nearly all actives have a fitted effect of over 45% in size
Outline: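 Cytotoxicity in PR-bla HEK293T cells: 16 h compound, 37C; CellTiter-Glo added post-FRET read; luminescence after 30 min RT.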

[13] = qHTS assay to identify small molecule antagonists of the TGF-beta/Smad signaling pathway - cell viability counter screen (AID 1346824; active = well fitted curve in the direction sought with a large enough effect in the repeat runs; an effect the other way counts as inactive or inconclusive; also: nearly all actives have a fitted effect of over 50% in size)
Outline: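 SBE-bla HEK 293T cells, incubated overnight, then compound plus 0.25 ng/mL TGF-beta1 (stock added) for 5 hr at 37 C. Viability was read in the same wells by CellTiter-Glo luminescence after 30 min at room temperature.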

[14] = qHTS assay to identify small molecule agonists of the TGF-beta/Smad signaling pathway - cell viability counter screen (AID 1346829; active = well fitted curve in the direction sought with a large enough effect in the repeat runs; an effect the other way counts as inactive or inconclusive; also: top concentration of the series differs between compounds; nearly all actives have a fitted effect of over 45% in size)
Outline: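 Compound-treated SBE-bla HEK 293T cells (5 hr, 37 C) were assessed for viability with CellTiter-Glo in parallel with the reporter read.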

[15] = biological target: Thyrotropin-releasing hormone receptor (Homo sapiens) (UniProt P34981); assay: qHTS assay to identify small molecule antagonists of the thyrotropin-releasing hormone receptor (TRHR) signaling pathway (AID 1346877; active = well fitted inhibition curve with a large enough effect in the repeat runs, not every such curve was filed as active; also: series mostly up to about 51 µM)
Chain of Thyrotropin-releasing hormone receptor (Homo sapiens) (P34981 whole entry, looked up): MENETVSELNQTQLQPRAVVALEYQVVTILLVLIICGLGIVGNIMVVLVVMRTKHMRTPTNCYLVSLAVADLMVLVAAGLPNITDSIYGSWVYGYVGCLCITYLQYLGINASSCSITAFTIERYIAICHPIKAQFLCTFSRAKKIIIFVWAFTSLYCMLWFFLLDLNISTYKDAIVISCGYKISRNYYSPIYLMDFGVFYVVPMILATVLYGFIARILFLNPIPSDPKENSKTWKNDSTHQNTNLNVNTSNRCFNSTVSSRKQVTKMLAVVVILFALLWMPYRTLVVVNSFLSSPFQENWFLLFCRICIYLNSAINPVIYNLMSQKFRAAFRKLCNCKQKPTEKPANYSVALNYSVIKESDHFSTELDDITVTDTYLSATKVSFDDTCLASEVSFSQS
Outline: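 In this cell-based calcium flux format, HEK293 cells expressing TRHR received test compound for 5 min before the agonist TRH (1 nM final). Dye loading lasted 2 h at 37 °C.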

[16] = biological target: Estrogen receptor beta (Homo sapiens) (UniProt Q92731); assay: qHTS assay to identify small molecule antagonists of the estrogen receptor beta (ER-beta) signaling pathway (AID 1259378; active = well fitted inhibition curve with a large enough effect in the signal ratio in the repeat runs, not every such curve was filed as active; the % refers to the signal ratio)
Outline: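 ER-beta-UAS-bla HEK293T cells in 2% charcoal-stripped FBS medium treated with compound plus 1nM final 17-beta-estradiol for 16 hr at 37C. Beta-lactamase reporter read by FRET substrate fluorescence after 2 hours at room temperature.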

[17] = qHTS assay to identify small molecule agonists of the androgen receptor (AR) signaling pathway in the presence of an antagonist - cell viability counter screen (AID 1259379; active = well fitted curve in the direction sought with a large enough effect in the repeat runs; an effect the other way counts as inactive or inconclusive;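 also: MDA-kb2 human breast cancer cells carrying an MMTV luciferase reporter; series mostly up to about 92 µM; nearly all actives have a fitted effect of over 25% in size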)
Outline: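 In MDA-kb2 cells (human breast carcinoma, MMTV-luciferase), compounds at 15 concentrations plus 3.0uM nilutamide; 16 hr, 37C, 0% CO2; CellTiter-Fluor fluorescence read for viability.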

[18] = qHTS assay to identify small molecule antagonists of the estrogen receptor beta (ER-beta) signaling pathway - cell viability counter screen (AID 1259382; active = well fitted curve in the direction sought with a large enough effect in the repeat runs; an effect the other way counts as inactive or inconclusive; also: series mostly up to about 92 µM; nearly all actives have a fitted effect of over 55% in size)
Outline: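 Tox21 10K library tested in qHTS format on ER-beta-bla HEK293T cells stimulated with 1nM E2; 16 hr treatment at 37C. Same-well CellTiter-Glo luminescence served as the cell viability measure.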

[19] = qHTS assay to identify small molecule agonists of the TGF-beta/Smad signaling pathway (AID 1346859; active = well fitted activation curve with a large enough effect in the signal ratio in the repeat runs, not every such curve was filed as active; the % refers to the signal ratio; also: series mostly up to about 77 µM)
Outline: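 Stable Smad binding element-beta-lactamase HEK 293T cells; 5 hr compound exposure at 37 C under 5% CO2; 2 hr room-temperature substrate step; fluorescence excited at 405 nm, collected at 460 nm and 530 nm.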

[20] = biological target: Thyrotropin receptor (Homo sapiens) (UniProt P16473); assay: qHTS assay to identify small molecule antagonists of the thyroid stimulating hormone receptor (TSHR) signaling pathway (AID 1259385); also: nearly all actives have a fitted effect of over 20% in size
Chain of Thyrotropin receptor (Homo sapiens) (P16473 whole entry, looked up): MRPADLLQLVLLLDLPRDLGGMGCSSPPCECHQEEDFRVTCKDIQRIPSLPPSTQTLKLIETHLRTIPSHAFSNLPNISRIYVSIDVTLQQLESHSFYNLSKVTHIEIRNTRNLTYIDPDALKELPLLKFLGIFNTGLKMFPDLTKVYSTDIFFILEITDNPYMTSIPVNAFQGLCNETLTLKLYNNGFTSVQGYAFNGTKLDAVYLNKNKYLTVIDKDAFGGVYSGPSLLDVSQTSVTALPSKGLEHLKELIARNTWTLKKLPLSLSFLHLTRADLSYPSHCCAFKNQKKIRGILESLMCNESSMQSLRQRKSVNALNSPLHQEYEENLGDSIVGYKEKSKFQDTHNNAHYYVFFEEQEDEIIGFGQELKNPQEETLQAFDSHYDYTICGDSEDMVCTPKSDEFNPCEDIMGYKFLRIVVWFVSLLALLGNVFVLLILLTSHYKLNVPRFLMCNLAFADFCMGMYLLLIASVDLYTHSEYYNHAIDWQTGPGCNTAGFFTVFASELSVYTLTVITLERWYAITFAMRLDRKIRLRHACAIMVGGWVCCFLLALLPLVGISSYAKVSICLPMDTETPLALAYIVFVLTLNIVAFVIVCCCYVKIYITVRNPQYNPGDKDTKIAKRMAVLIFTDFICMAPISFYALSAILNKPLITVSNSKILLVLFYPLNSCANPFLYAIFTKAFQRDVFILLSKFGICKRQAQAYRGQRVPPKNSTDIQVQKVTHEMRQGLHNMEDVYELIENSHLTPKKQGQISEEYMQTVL
Outline: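 TSHR-HEK293 cells (800/well) plated 18 h, then compounds with Ro20-1724 and TSH at 1.5 ng/mL final, 30 min at room temperature. cAMP quantified by HTRF (cAMP-d2/anti-cAMP-cryptate, 1 h); 15 concentrations in triplicate.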

Measured: Potency

CCCCCOc1ccc(C2SC(=O)NC2=O)cc1OCC (centres undefined)
active: [4] 29.8 µM
not listed: [16] | [17] | [18] | [19] | [20]
inactive: all other assays above

C=C(C)C(=O)OCCOP(=O)(O)O
not listed: [3] | [5] | [11] | [20]
inactive: all other assays above

CCCCCCCOC(=O)CCC
not listed: [3] | [5] | [13] | [15]
inactive: all other assays above

O=C1CCN(c2ccccc2)N1
active: [4] 21.8 µM | [5] 30.7 µM
not listed: [8] | [9] | [11] | [16] | [18]
inactive: all other assays above

Nc1cccc(S(=O)(=O)O)c1
not listed: [5] | [7] | [10] | [11] | [12] | [15] | [17]
inactive: all other assays above

O=C(CC(=O)C(F)(F)F)c1ccccc1
active: [6] 9.83 µM | [9] 8.76 µM
not listed: [4] | [5] | [8] | [15] | [16] | [20]
inactive: all other assays above

O=c1[nH]cnc2c1ncn2[C@@H]1O[C@H](CO)[C@@H](O)[C@H]1O
not listed: [4] | [5] | [6] | [10] | [15]
inactive: all other assays above
